Experimental findings from PubChem BioAssay AID488969 (Vanderbilt High Throughput Screening Facility, 2010) are described below.

Over roughly 110,000 compounds, “z-score” has its median near -0.1; the highest 2% begin near 2. Shown is part of a subset that was picked to be rich in the highest values. Calls of active or inactive are those of the source.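 The calls were made as follows: active = z-score in the third read window above 3 or below -3; inactive = the rest.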

For this experiment, the target named is Metabotropic glutamate receptor 8 (Rattus norvegicus) (UniProt P70579). Description: rat mGluR8 modulators via GIRK flux, primary screen, cell-based, thallium flux, HTS (AID 488969). As to conditions: HEK293 rat mGluR8, GIRK (G protein-gated inwardly rectifying potassium channel) thallium flux, FluoZin2; at 10 µM; stronger effect = higher value; submaximal glutamate (EC20) added with thallium.
Metabotropic glutamate receptor 8 (Rattus norvegicus), sequence (P70579 whole entry, looked up): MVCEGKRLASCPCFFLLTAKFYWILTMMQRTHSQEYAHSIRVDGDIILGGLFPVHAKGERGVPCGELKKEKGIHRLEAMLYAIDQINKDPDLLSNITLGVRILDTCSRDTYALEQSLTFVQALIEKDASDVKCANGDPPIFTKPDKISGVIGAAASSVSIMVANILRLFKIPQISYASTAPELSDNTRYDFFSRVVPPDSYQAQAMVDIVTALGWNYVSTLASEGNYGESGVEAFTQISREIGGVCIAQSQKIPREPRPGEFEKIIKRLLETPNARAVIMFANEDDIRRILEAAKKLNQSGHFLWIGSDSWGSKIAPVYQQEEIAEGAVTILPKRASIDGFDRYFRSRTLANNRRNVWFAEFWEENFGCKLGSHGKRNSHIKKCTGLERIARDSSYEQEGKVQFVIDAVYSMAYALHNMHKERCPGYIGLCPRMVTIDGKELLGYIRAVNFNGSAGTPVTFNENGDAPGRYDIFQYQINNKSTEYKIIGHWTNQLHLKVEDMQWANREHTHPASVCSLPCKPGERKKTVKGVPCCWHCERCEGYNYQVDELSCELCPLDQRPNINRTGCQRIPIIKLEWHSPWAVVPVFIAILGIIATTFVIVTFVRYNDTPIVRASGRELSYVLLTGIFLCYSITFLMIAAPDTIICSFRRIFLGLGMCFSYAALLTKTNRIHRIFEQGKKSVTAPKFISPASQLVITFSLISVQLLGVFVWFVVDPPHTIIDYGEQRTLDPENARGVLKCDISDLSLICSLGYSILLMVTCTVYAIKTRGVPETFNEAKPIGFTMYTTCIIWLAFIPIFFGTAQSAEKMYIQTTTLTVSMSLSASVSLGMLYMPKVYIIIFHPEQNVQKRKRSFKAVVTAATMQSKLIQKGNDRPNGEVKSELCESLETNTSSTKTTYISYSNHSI
With `C=CCNC(=O)C(=O)N/N=C/c1ccco1`, the z-score was 0.424.

Regarding `CCn1c(SCc2nc(-c3ccccc3)no2)nnc1-c1cccs1`, the z-score was 1.84.

On to `CCC/C(=N/NC(=O)c1cccc(Cl)c1)c1ccccc1`, for which the z-score was 5.45 (active).

For `Cc1ccc(S(=O)(=O)N(CCC(=O)O)Cc2ccc(Cl)cc2)cc1`, the z-score stood at -0.125.

As for `CC1Cc2nc(SCC(=O)N3CCN(c4ccccc4)CC3)n(CCc3ccccc3)c(=O)c2S1` (stereo not drawn), the z-score is -1.13.

In turn, `O=[N+]([O-])c1ccc(NC(=S)NCCc2ccc(F)cc2)cc1` had a z-score of 1.65.

`CC(C)C1Cc2c(sc3c2c(=O)n(Cc2ccccc2)c2nncn32)CO1` (stereo not drawn): the z-score was -3.44 (active).

`O=C(CSc1nc(C2CC2)nc2ccccc12)N1CCc2ccccc2C1` came in with a z-score of -0.769.

`COCc1cc(=O)[nH]c(Nc2nc(C)c3ccccc3n2)n1`: the z-score was determined as -0.43.

With `NC(=S)N/N=C/c1ccc(-c2cc(Cl)cc(Cl)c2)o1`, the z-score was 0.987.

`COc1ccc(/C=C2\N=C(SC)SC2=O)cc1OC` registered a z-score of -0.325.

Turning to `CCOC(=O)c1c(NC(=S)Nc2ccccc2)sc2c1CCCCC2`, the z-score was 3.94 (active).

Take `COc1ccc(C2C3=C(CC(C)(C)CC3=O)Oc3ncn(CCO)c(=N)c32)cc1OC` (stereo not drawn): the z-score is 0.234.

In the case of `N#CC1(C#N)C2=C(CCCC2)NC(c2ccccc2)C1(C#N)C#N` (stereo not drawn), the z-score is -0.0942.

Turning to `CCCCCNc1nc(-c2ccccc2)cs1`, the z-score was 3.86 (active).

For `CCn1c(=O)n(Cc2ccco2)c(=N)c2c3c(sc21)COC(C)(C)C3`, the z-score is -0.025.

In the case of `Cc1cc(C(=O)N2CCN(CCc3ccccc3)CC2)no1`, the z-score was 8.2 (active).

As for `CCOC(=O)C1CCCN(C(=O)c2ccccc2SCCOC)C1` (stereo not drawn), the z-score is 0.188.

Compound `CCCC(=O)NC(=S)Nc1ccccc1C(=O)OC` returned a z-score of 0.0764.

With `O=C1NC(=S)SC1=C1CCCCCC1`, the z-score is 17.1 (active).

In the case of `O=C(NNC1=NCCCCC1)c1ccccc1`, the z-score is -0.78.

As to `O=C(N/N=C/c1ccc(Sc2ccccn2)o1)c1cc2ccccc2cc1O`, the z-score was 6.43 (active).

For the compound `CCOc1ccc(-n2nnnc2SCC(=O)N2CCOCC2)cc1`, the z-score was -0.126.

Take `COc1ccc(NC(=S)N2CCN(C/C=C/c3ccccc3)CC2)cc1`: the z-score is -0.821.

Consider `Cc1cccc(C)c1-n1c(C)cc(/C=N/NC(=O)c2ccncc2)c1C`, for which the z-score was 0.0638.

The compound `COc1cccc(/C=C/C(=O)Oc2ccc(C(=O)c3ccc(F)cc3)cc2)c1` displayed a z-score of -2.23.

`C=CCN1C(=Nc2cccnc2)SCC1(O)c1ccc(C)cc1` (stereo not drawn) gave a z-score of 2.38.

With `Cc1ccc(NS(=O)(=O)c2ccc3c(c2)C(=O)c2ccccc2C3=O)c(C)c1`, the z-score came out at -0.0521.

For the compound `COc1ccccc1NC(=O)N(Cc1ccco1)Cc1cc2ccc(C)c(C)c2[nH]c1=O`, the z-score is -1.77.

Take `Cc1cccc(NC(=O)c2sccc2-n2cccc2)c1C`: the z-score was -0.81.

The compound `O=C(CN(Cc1ccccc1)C(=O)CSc1nnc(COc2ccccc2)o1)NC1CCCC1` gave a z-score of 0.0593.

In turn, `O=C(CC12CC3CC(CC(C3)C1)C2)NC(=S)N1CCCCC1` showed a z-score of 2.58.

Compound `CCCN(CC1CC1)C(=O)COC(=O)c1[nH]c(C)c(C(=O)OCC)c1C` came in with a z-score of -0.372.

As to `O=[N+]([O-])c1cc(/C=N/N2CCN(C3c4ccccc4-c4ccccc43)CC2)ccc1Cl`, the z-score stood at 0.148.

The compound `O=C(C1CCC(CNS(=O)(=O)c2cccc3cccnc23)CC1)N1CCc2ccccc21` (stereo not drawn) returned a z-score of -0.0229.

The compound `O=C(NC(=S)Nc1cccc(NC(=O)c2ccccc2)c1)c1cccc([N+](=O)[O-])c1` displayed a z-score of -0.0765.

Regarding `COC(=O)c1c(NS(=O)(=O)c2ccc3ccccc3c2)sc2c1CCCC2`, the z-score came out at 0.384.

Consider `CS(=O)(=O)N1Cc2ccccc2CC1C(=O)OCC(=O)Nc1ccc2ccccc2c1` (stereo not drawn), for which the z-score is 0.0644.

`CCOc1ccc(NC(=S)N/N=C(\C)Cc2ccc(OC)cc2)cc1` displayed a z-score of 1.35.

The compound `Cc1cc(Oc2ccc3ccccc3c2)nc(SCC(=O)c2ccccc2)n1` had a z-score of -0.14.

In the case of `Cc1cccc(C(=O)Nc2nnc(-c3ccco3)o2)c1`, the z-score is 0.11.

Regarding `COc1cccc(CN(C)CC(=O)NC(=O)NCc2ccccc2)c1`, the z-score is 0.16.

Regarding `O=C(Nc1ccc2nc3ccccc3nc2c1)c1ccccc1`, the z-score is -0.114.

As for `Cc1nn(CC(=O)Nc2cccc(S(N)(=O)=O)c2)c(C)c1[N+](=O)[O-]`, the z-score stood at -0.212.

In turn, `O=C(Nc1nc2c(s1)CCCC2)Oc1ccccc1` registered a z-score of -0.198.

Take `N#Cc1c(/N=C/c2cc3ccccc3s2)sc2c1CCC2`: the z-score was -0.0332.

For the compound `COc1ccc(-c2cc(C(F)(F)F)nc(SCC(=O)NCCN3CCOCC3)n2)cc1OC`, the z-score is 0.846.

The compound `Cc1ccc(S(=O)(=O)NCc2c(-c3ccccc3)c3cc(Cl)ccc3[nH]c2=O)cc1` displayed a z-score of -0.178.

Compound `O=C(N/N=C\c1ccc(Cl)cc1Cl)c1sccc1-n1cccc1` came in with a z-score of -0.203.

Consider `COCCNC(=O)CN1C(=O)CSc2ncccc21`, for which the z-score was 3.57 (active).

With `O=C(Nc1ccccc1N1CCOCC1)c1cccs1`, the z-score came out at 0.511.

`O=S(=O)(NCc1ccccn1)c1ccccc1` gave a z-score of -0.362.

With `CCOC(=O)c1c(-c2ccccc2)csc1NC(=O)c1nn(CC)cc1Br`, the z-score is -0.101.

As to `Cc1ccc(/C=N/NC(=S)NC(C)C)o1`, the z-score was -0.11.

Regarding `O=C(Cn1ccc2ccccc2c1=O)N1CCN(Cc2ccc3c(c2)OCO3)CC1`, the z-score is 0.477.

With `Cc1ccc(S(=O)(=O)NCCCCCC(N)=O)cc1`, the z-score worked out at 0.00872.

The compound `CCN(CC)S(=O)(=O)c1csc(C(=O)NCc2ccccc2)c1` gave a z-score of 2.45.

Turning to `CCn1c(-c2ccc(C)cc2)n[nH]c1=S`, the z-score was -0.192.

Regarding `C=C(C)COc1ccc(-c2[nH]ncc2-c2ccccc2OC)c(O)c1`, the z-score is 0.603.

`O=C(CCSCc1ccc(Cl)cc1)NCCC1=CCCCC1` showed a z-score of -0.242.

`CCN(CC)P1(=O)OC(c2cc(OC)c(OC)c(OC)c2)=Nc2c1c(C)nn2-c1ccccc1` (stereo not drawn) gave a z-score of -1.4.

For the compound `N#Cc1ccc(N2CCc3ccccc3C2)c([N+](=O)[O-])c1`, the z-score is 0.175.

`Cc1ccc(Cn2c(SCC(=O)Nc3cc(C)on3)nc3ccccc3c2=O)cc1` came in with a z-score of 1.07.

In the case of `Cc1cccc(NC(=S)NCCc2c[nH]c3ccccc23)c1`, the z-score was 0.201.

Turning to `Cn1c(Cc2ccccc2)nnc1SCC(=O)NC1CCCCC1`, the z-score is 0.0891.

Consider `O=C1CC(C(F)(F)C(F)(F)C(F)(F)F)=Nc2ccccc2N1`, for which the z-score was 3.4 (active).

Compound `c1ccc(N(c2ccccc2)c2nc(-n3ccnc3)nc(-n3ccnc3)n2)cc1` had a z-score of -0.953.

As to `COc1ccccc1N(CC(=O)Nc1ccccc1C(=O)NC(C)C)S(C)(=O)=O`, the z-score was -0.955.

`COc1ccc2c(c1)CC/C(=C\c1ccc(OC)c(Cn3cccn3)c1)C2=O` displayed a z-score of -0.628.

On to `O=c1ccc2cc(S(=O)(=O)Nc3ccc(F)cc3)ccc2o1`, for which the z-score was -0.226.

`Cc1cc(C)cc(OCC(=O)N2CCCCCC2)c1` came in with a z-score of -0.242.

Consider `Fc1cccc(C2NN=C(c3ccccc3)S2)c1` (stereo not drawn), for which the z-score was 6.37 (active).

Turning to `CCSc1nnc(NC(=O)c2ccc3ccccc3n2)s1`, the z-score was 11.8 (active).

With `O=C(NC(=S)Nc1nc2c(s1)CCCC2)c1ccccc1`, the z-score was 4.37 (active).

Consider `O=C1NC(=S)S/C1=C\c1ccc(SCc2ccccc2)o1`, for which the z-score is 6.47 (active).

In turn, `Cc1ccc(C2c3c(oc4ccccc4c3=O)C(=O)N2CCCN2CCOCC2)o1` (stereo not drawn) yielded a z-score of 0.634.

As to `O=C(NC(=S)NCc1ccc2c(c1)OCO2)c1ccccc1`, the z-score turned out to be 1.1.

Turning to `CCc1ccc2c(c1)C1(NN=C(c3ccc(C)cc3)S1)C(=O)N2` (stereo not drawn), the z-score was 3.15 (active).

Regarding `CCCCSc1nc(N)c(NC(=O)c2ccco2)c(=O)[nH]1`, the z-score is 3.07 (active).

Take `COc1ccc(CCNC(=O)c2ccc(CN3CCC(Cc4ccccc4)CC3)cc2)cc1`: the z-score was -0.304.

`COc1ccc(N(CC(=O)NCc2ccco2)S(C)(=O)=O)cc1Cl` showed a z-score of -0.0738.

`COc1ccc(-c2cc(C(=O)OCC(=O)N3CCCC3)c3ccccc3n2)cc1`: the z-score was -0.231.

Regarding `O=C(Nc1ccc(SC(F)F)cc1)C12CCC(CC1)C2`, the z-score is 3.38 (active).

Turning to `O=C(CNC(=O)c1cccc(F)c1)OCc1cc(=O)n2cc(Br)ccc2n1`, the z-score is -0.354.

For the compound `C/C(=N/NC(=O)c1cc(Cl)ccc1O)C12CC3CC(CC(C3)C1)C2`, the z-score was 3.19 (active).

The compound `CCCCCCCCCOC(=O)C[n+]1csc(CCO)c1C` came in with a z-score of 0.0302.

`N#C/C(=N\Nc1ccc(Cl)cc1)C(=N)N1CCCCC1` returned a z-score of 0.186.

For the compound `O=C(CSC1=Nc2ccccc2C2=NC(CC(=O)NCc3ccco3)C(=O)N12)NCC1CCCO1` (stereo not drawn), the z-score is -0.919.

`CN(C)S(=O)(=O)N(CC(=O)Nc1ccccc1F)c1ccccc1`: the z-score is 0.148.

`COc1ccc(-c2[nH]ncc2/C=N\NC(=O)c2ccc(C(C)(C)C)cc2)cc1OC` yielded a z-score of -0.413.

Compound `COc1ccc(N(CC(=O)NCc2ccccc2OC)S(=O)(=O)c2c(C)nn(C)c2C)cc1` registered a z-score of -0.153.

With `Nn1c(-c2cccc(Br)c2)n[nH]c1=S`, the z-score was determined as -0.267.

Take `CCN(CC)CCNC(=O)c1cc2c(=O)n(C)c3ccccc3c2n1C`: the z-score stood at 1.25.

Take `CC(C)c1nc(=S)n(-c2ccccc2)[nH]1`: the z-score is 4.41 (active).

Turning to `CCOC(=O)CSc1cc(CS(=O)c2ccc(Cl)cc2)nc(-c2ccccc2)n1` (stereo not drawn), the z-score was 0.0352.

`CCc1cc2c(cc3c(=O)n(CC(=O)NCCCN4CC(C)CC(C)C4)ncn32)s1` (stereo not drawn) gave a z-score of 2.41.

As to `CCN1CCCC1CNC(=O)CS(=O)(=O)Cc1nc(-c2ccccc2C)oc1C` (stereo not drawn), the z-score stood at 1.21.

Consider `O=C(Nc1ccccc1Br)C(=O)N1CCCC1`, for which the z-score was -0.0281.

`CC(C)(C)Nc1nc(N2CCCC2)nc(N2CCCC2)n1` registered a z-score of -0.14.

Consider `CC(=O)Nc1ccc(NC(=O)C(F)(F)F)cc1`, for which the z-score was 0.364.

For `N#C/C(=C/c1cn(-c2ccccc2)nc1-c1cccc(S(=O)(=O)N2CCOCC2)c1)C(=O)NCc1ccco1`, the z-score was -0.112.

In turn, `CC12CC3(C)CC(C)(C1)CC(C(=O)NC(=S)NC(C)(C)C)(C2)C3` had a z-score of 0.0601.

Turning to `O=C(NC1CCCCC1)C(c1ccccc1)N(Cc1ccco1)C(=O)Cn1cnc2ccccc21` (stereo not drawn), the z-score was determined as -1.29.

The compound `NNc1nc2ccc(F)cc2s1` returned a z-score of -0.467.

As for `S=C(NCc1ccco1)N/N=C/c1ccccc1Cl`, the z-score worked out at 2.22.

Turning to `O=C(CSc1nc2c(sc3ccccc32)c(=O)n1CCO)NCC1CCCO1` (stereo not drawn), the z-score was determined as 0.0816.

For the compound `O=C(NC(=S)Nc1ccc(N2CCCCC2)cc1)c1cccs1`, the z-score is 11 (active).

In turn, `CCOC(=O)C1=NN(C(=O)c2ccco2)C2(CC2)C1` yielded a z-score of -0.239.

Compound `Cc1cc(C(=O)CSc2n[nH]c(N)n2)c(C)n1-c1ccc(F)cc1` had a z-score of -0.628.

As for `CCc1cc2cc(C(=O)Nc3ccc(F)cc3)sc2s1`, the z-score was -0.0494.

`CCOC(=O)C1CCCN(C(=O)c2cccs2)C1` (stereo not drawn) showed a z-score of -0.161.

For the compound `CN(C)c1ccc(N=Nc2ccccc2C(=O)OCC(=O)NC2CCCC2)cc1`, the z-score is -0.235.

Turning to `O=C(CC1Nc2ccccc2NC1=O)NCCCN1CCCCCC1` (stereo not drawn), the z-score was found to be 2.07.
